Growth data for eight compounds are collected here from PubChem BioAssay (NCI).

Compounds without any hit were thinned out: in the full panel of roughly 83,000, 20% have a hit.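 In brief: 96-well plates, 48 h treatment, single concentration, percent growth endpoint.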 Unmarked numbers belong to inactive results. Calls of active or inactive are those of the source. Rule for the calls: active = growth percent below 10; inactive = the rest.

Test systems include DU-145 prostate; K-562 leukemia; MALME-3M melanoma; MDA-MB-231 breast; RXF 393 renal; SF-268 CNS; SF-295 CNS; SF-539 CNS; UACC-257 melanoma; M14 melanoma; HCT-15 colon; HT29 colon; SNB-19 CNS; U251 CNS; PC-3 prostate; SK-MEL-5 melanoma; UACC-62 melanoma; LOX IMVI melanoma; SK-MEL-28 melanoma; SNB-75 CNS.
Common to all, as to assay: NCI-60 one-dose screen, 48 h (100 = growth as untreated, 0 = no growth, -100 = all killed)
Common to all, as to settings: 10 µM unless noted

In the case of `COc1ccc(-c2cc(-c3ccc(N(C)C)cc3)nc(NC(=O)c3ccncc3)n2)cc1`, the growth in the experiment with DU-145 prostate was 102%; in the experiment with K-562 leukemia, 95%; with MALME-3M melanoma it was 119%; in the experiment with MDA-MB-231 breast it was 111%; in the experiment on RXF 393 renal, 87.3%; in the experiment with SF-268 CNS it was 98.1%. Also, the growth was 105% in the experiment with SF-295 CNS; 96.8% with SF-539 CNS; 108% with UACC-257 melanoma; 104% in the experiment with M14 melanoma; 90.4% in the experiment on HCT-15 colon; 106% in the experiment on HT29 colon. The growth in the experiment with SNB-19 CNS is 90.2%; with U251 CNS, 98%; in the experiment with PC-3 prostate, 83.5%; in the experiment with SK-MEL-5 melanoma, 89.2%; in the experiment with UACC-62 melanoma, 101%; in the experiment on LOX IMVI melanoma, 91.7%. Moreover, in the experiment with SK-MEL-28 melanoma, the growth was 108%.

With `Cc1ccc(-c2nc(/C=N/Nc3cc(C)nc4ccc(Br)cc34)c(C)o2)cc1`, the growth in the experiment with DU-145 prostate was -33.3% (active); in the experiment on K-562 leukemia, -33.2% (active); in the experiment on MALME-3M melanoma, -82% (active); in the experiment on MDA-MB-231 breast, -91.9% (active); in the experiment on RXF 393 renal, -94.1% (active); in the experiment with SF-268 CNS, -59.4% (active). For the same compound, the growth is 85.7% with SF-295 CNS; 71.3% in the experiment with SF-539 CNS; 97% in the experiment on UACC-257 melanoma; -50.2% (active) in the experiment on M14 melanoma; -83.7% (active) with HCT-15 colon; -70% (active) in the experiment with HT29 colon. For the same compound, the growth in the experiment with SNB-19 CNS is -48.9% (active); with U251 CNS, -76.4% (active); in the experiment on PC-3 prostate it was 5.84% (active); in the experiment with SK-MEL-5 melanoma, 63.8%; in the experiment on UACC-62 melanoma, 86.4%; in the experiment on LOX IMVI melanoma it was -88.5% (active). For the same compound, the growth with SK-MEL-28 melanoma is -13.5% (active).

As for `COc1ccc(S(=O)(=O)NCCCNc2nccc(-c3c(-c4cccc(N)c4)nc4sccn34)n2)cc1`, the growth was 92.1% in the experiment with DU-145 prostate; 69.7% with K-562 leukemia; 103% with MALME-3M melanoma; -61.7% (active) in the experiment with MDA-MB-231 breast; 96.1% in the experiment with RXF 393 renal; 87.6% in the experiment with SF-268 CNS. The growth is 102% in the experiment with SF-295 CNS; 101% in the experiment with SF-539 CNS; 113% in the experiment with UACC-257 melanoma; 80.8% with M14 melanoma; 89.2% in the experiment with HCT-15 colon; 59.7% in the experiment on HT29 colon. In addition, the growth in the experiment with SNB-19 CNS was 110%; with U251 CNS it was 106%; in the experiment with PC-3 prostate, 81.4%; with SK-MEL-5 melanoma, 81.3%; with UACC-62 melanoma, 53%; with LOX IMVI melanoma, 96.4%. In addition, in the experiment on SK-MEL-28 melanoma, the growth was 93.1%.

As to `CC(C)(C)n1cc(-c2ccnc(NCCCNS(=O)(=O)c3cccc4ccccc34)c2)c(-c2cccc(O)c2)n1`, the growth was 42.5% with DU-145 prostate; -4% (active) with K-562 leukemia; -19.2% (active) in the experiment on MALME-3M melanoma; 11.8% in the experiment with MDA-MB-231 breast; 0.843% (active) in the experiment with RXF 393 renal; 37.5% with SF-268 CNS. Moreover, the growth with SF-295 CNS is 8.6% (active); with SF-539 CNS, 41.8%; in the experiment on UACC-257 melanoma, -23.9% (active); in the experiment with M14 melanoma it was 2.67% (active); with HCT-15 colon it was -19.5% (active); in the experiment with HT29 colon, -20.2% (active). In addition, the growth in the experiment on SNB-19 CNS was 56%; in the experiment with U251 CNS, 27%; in the experiment on PC-3 prostate, 21.1%; with SK-MEL-5 melanoma, -20% (active); in the experiment with UACC-62 melanoma, 51.2%; with LOX IMVI melanoma, -45.1% (active). For the same compound, the growth in the experiment with SK-MEL-28 melanoma was -37.2% (active).

Consider `CCOC(=O)c1cnc2ccc(Br)cc2c1Nc1cccc(S(=O)(=O)NC)c1`, for which the growth in the experiment on DU-145 prostate was 103%; in the experiment with K-562 leukemia it was 100%; in the experiment on MALME-3M melanoma, 99.1%; in the experiment with MDA-MB-231 breast, 95.4%; in the experiment with RXF 393 renal, 99.5%; with SF-268 CNS it was 94.9%. Besides, the growth in the experiment with SF-295 CNS is 94.2%; in the experiment on SF-539 CNS, 98.2%; in the experiment with UACC-257 melanoma, 114%; in the experiment on M14 melanoma, 114%; with HCT-15 colon it was 80.5%; with HT29 colon, 101%. In addition, the growth with SNB-19 CNS is 100%; in the experiment with U251 CNS it was 109%; in the experiment with PC-3 prostate it was 102%; in the experiment on SK-MEL-5 melanoma, 96.6%; in the experiment on UACC-62 melanoma it was 96.9%; in the experiment on LOX IMVI melanoma it was 93.6%. The growth with SK-MEL-28 melanoma is 122%.

With `O=C(Nc1nc(-c2ccccc2)cc(-c2ccc(Cl)cc2)n1)c1ccncc1`, the growth was 103% with DU-145 prostate; 93.5% in the experiment with K-562 leukemia; 99.3% in the experiment with MALME-3M melanoma; 94.8% with MDA-MB-231 breast; 85.7% with RXF 393 renal; 94.5% with SF-268 CNS. Besides, the growth in the experiment on SF-295 CNS is 100%; in the experiment with SF-539 CNS, 102%; in the experiment on UACC-257 melanoma, 104%; in the experiment on M14 melanoma, 104%; in the experiment with HCT-15 colon, 104%; with HT29 colon, 96.8%. For the same compound, the growth with SNB-19 CNS is 90.3%; in the experiment with PC-3 prostate, 91.4%; with SK-MEL-5 melanoma, 102%; in the experiment on UACC-62 melanoma, 86.9%; in the experiment on LOX IMVI melanoma, 91.7%; in the experiment on SK-MEL-28 melanoma, 115%.

As to `O=C(/C=C\c1ccc2ccccc2n1)c1cc(Cl)ccc1O`, the growth with DU-145 prostate is 93.3%; in the experiment on K-562 leukemia, 79.4%; with MALME-3M melanoma, 80.5%; in the experiment on MDA-MB-231 breast it was 78.3%; with RXF 393 renal, 84.2%; in the experiment on SF-268 CNS, 71.6%. For the same compound, the growth in the experiment with SF-295 CNS is 69.9%; in the experiment with SF-539 CNS, 87.2%; in the experiment on UACC-257 melanoma it was 84.9%; with HCT-15 colon, 73.6%; with HT29 colon, 71.6%; in the experiment on SNB-75 CNS it was 90.6%. In addition, the growth was 44.3% with U251 CNS; 90.9% with PC-3 prostate; 97% with SK-MEL-5 melanoma; 71.4% with UACC-62 melanoma; 40.8% in the experiment on LOX IMVI melanoma; 99.6% in the experiment with SK-MEL-28 melanoma.

As for `CC(=O)O[C@H]1CC[C@]2(C)[C@H]3CC[C@@H]4[C@H]5[C@H](C(C)C)CC[C@]5(C(=O)OCC(CO)(CO)N=C(N)N)CC[C@@]4(C)[C@]3(C)CC[C@H]2C1(C)C`, the growth with DU-145 prostate was 37.4%; with K-562 leukemia, -26.7% (active); in the experiment on MALME-3M melanoma, 17%; in the experiment on MDA-MB-231 breast it was 42.1%; in the experiment on RXF 393 renal it was 40.6%; with SF-268 CNS it was 77.6%. Besides, the growth with SF-295 CNS was 100%; with SF-539 CNS it was 86.4%; in the experiment on UACC-257 melanoma, 90.2%; with M14 melanoma, 73.4%; in the experiment with HCT-15 colon it was 10.4%; in the experiment with HT29 colon it was -69% (active). The growth was 58.5% in the experiment with SNB-19 CNS; -96.4% (active) in the experiment with U251 CNS; 41.2% in the experiment on PC-3 prostate; 81.2% in the experiment on SK-MEL-5 melanoma; 86.8% in the experiment with UACC-62 melanoma; -48.8% (active) in the experiment with LOX IMVI melanoma. Further, in the experiment on SK-MEL-28 melanoma, the growth is 84.9%.
